Experimental findings from PubChem BioAssay (NCI) are described below.

Structures are written as SMILES. About 83,000 compounds went through this panel and 20% of them were active in at least one assay; those are over-represented in the sample as a whole.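 A percent growth of 40 corresponds to 60% growth inhibition; 0 means no net growth; -100 means all cells died. Active threshold: below 10.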 The source made the active and inactive calls.

The first assay deals with SK-OV-3 ovarian. As to the kind of experiment: NCI-60 one-dose screen, 48 h (100 = growth as untreated, 0 = no growth, -100 = all killed). Particulars: 10 µM unless noted.
Consider `CCCCCCC(CC#N)(CCC)CCCC` (stereo unspecified), for which the growth is 113% (inactive). As for `COc1ccc(NC(=O)c2ccccc2-c2ccccc2)c(C(N)=O)c1`, the growth was 32.3% (inactive). Turning to `Cc1ccc(-c2csc(N)n2)cc1`, the growth was 108% (inactive). Turning to `NS(=O)(=O)c1ccc(N2CC(c3nc4ccccc4[nH]3)CC2=O)cc1` (stereo unspecified), the growth was 89.7% (inactive). Same read-out and setting: the figure for `Cc1nn(-c2ccccc2)c2nc(N)c(C3=NCCO3)nc12` is 94.2% (inactive). `CCCCNCCCN(CCCC)CCCNCCCC`: the growth was 100% (inactive). Turning to `C1CCC(C(CC2CCCCN2)C2CCCCC2)CC1` (stereo unspecified), the growth was -52.3% (active). Consider `Oc1c(Cl)cc(Cl)c(Cl)c1Cc1c(O)c(Cl)cc(Cl)c1Cl`, for which the growth was 19.1% (inactive). As for `CSc1nc(Nc2ccc(S(=O)(=O)Nc3ccon3)cc2)c(C#N)c(-c2ccc(Cl)cc2)n1`, the growth is 108% (inactive).

Consider `O=C(Nc1nc2ccc(OC(F)(F)F)cc2s1)c1ccc(F)cc1`, for which the growth was 4.63% (active).

`COc1cccc(C=Nc2cc(C(C)C)c(O)cc2C)c1O`: the growth was 89.2% (inactive). For the compound `COC(=O)[C@H](Cc1cn(C)cn1)NC(=O)[C@H](Cc1ccccc1)NC(=O)Nc1cc(C(F)(F)F)cc(C(F)(F)F)c1`, the growth was -100% [100 µM] (active). As to `NC(=NCCCCCCN=C(N)/N=C(\N)Nc1ccc(Cl)cc1)/N=C(\N)Nc1ccc(Cl)cc1`, the growth is 2.57% (active). For the compound `Oc1c(N=Nc2nn[nH]n2)ccc2ccccc12`, the growth is 97.7% (inactive). Same read-out and setting: the figure for `Cc1ccc(/C=C/C(=O)c2ccc(F)cc2)s1` is 96.5% (inactive). Turning to `CC[N+](CCCCCCCCCC[N+](CC)(c1ccccn1)c1ccccn1)(c1ccccn1)c1ccccn1`, the growth was 8.24% (active).

Regarding `O=C(c1ccc(N2CCOCC2)cc1[N+](=O)[O-])N1CCOCC1`, the growth was 110% (inactive). For `Cc1ccc(-c2c3c(N)nc(-c4ccncc4)nc3nc3c2c(C)nn3-c2ccccc2)cc1`, the growth is -22.1% (active). Consider `COc1cccc(CCN2C(=O)CCC3=C2CCC3=O)c1`, for which the growth is 102% (inactive). `CC(=O)c1nn(-c2ccccc2)c(=Nc2ccccc2)cc1C`: the growth was 108% (inactive). Consider `COc1ccc(-c2nc3sc4c(c3c(=O)[nH]2)CCCCCC4)cc1`, for which the growth was 48% (inactive). In the case of `CCOC(=O)/C(=C/CC/C(C)=C/CC/C(C)=C/CCc1ccoc1)CC(=O)N1CCCCC1`, the growth was 84.4% (inactive). Turning to `CCCCCCCSc1ncnc2[nH]ncc12`, the growth was 101% (inactive). Regarding `CC1CC=CCC1C1OCC(C)(C)CO1` (stereo unspecified), the growth is 110% (inactive).

Regarding `Cc1[nH]c(=O)[nH]c(=O)c1CCSSCCc1c(C)[nH]c(=O)[nH]c1=O`, the growth was 103% (inactive). With `CC(NNC(=S)N1CCCCCC1)c1ccc2ccccc2n1` (stereo unspecified), the growth is 50.9% (inactive).

Take `NS(=O)(=O)c1ccc(-n2nc(-c3ccc(Br)cc3)ccc2=O)cc1`: the growth was 25% [100 µM] (inactive). `CCOc1cc(CCNS(=O)(=O)c2ccc(C)cc2)c(C(C)=O)cc1OCC`: the growth was 96.7% [100 µM] (inactive). On to `CC(=O)N1N=C(c2ccc(Nc3ccnc4cc(Cl)ccc34)cc2)CC1c1ccc(Cl)cc1` (stereo unspecified), for which the growth was 68.1% (inactive). Still for that read-out and setting: with `COC(=O)[C@H](Cc1cnc[nH]1)NC(=O)[C@@H](NC(=O)Nc1cc(C(F)(F)F)cc(C(F)(F)F)c1)C(C)C` the figure was -100% [100 µM] (active); with `CCCCCCCCCCCCC1CCCC(C)C1` (stereo unspecified), 99.7% (inactive). Still for that read-out and setting: the figure for `FC(F)(F)c1ccc(-c2cnc(-c3nn[nH]n3)nc2NC2CCCCCC2)cc1` is 86.1% [50 µM] (inactive); for `CCCCCc1c(C)[nH]c(/C=C2\N=C(c3ccc[nH]3)C=C2OCc2ccccc2)c1C` it is -97.1% [100 µM] (active); for `COc1c(Br)cc(C(c2cc(Br)c(OC)c(Br)c2)c2ccccc2C(=O)O)cc1Br` it is 106% (inactive). As for `CCOC(=O)C(C(=O)OCC)C1CCCCC1`, the growth is 108% (inactive). Consider `N#Cc1ncc(-c2ccc(C(F)(F)F)cc2)c(NC2CCCCCC2)n1`, for which the growth was 73.6% (inactive). The same measure, in the same setting: the figure for `CCCCCCCC[Si](OCC)(OCC)OCC` is 105% (inactive); for `C[C@H]1O[C@@H](O[C@H]2[C@@H](O)C[C@H](O[C@H]3[C@@H](O)C[C@H](O[C@H]4CC[C@]5(C)C6CC[C@]7(C)[C@@H](C8=CC(=O)OC8)CC[C@]7(O)C6CC[C@@H]5C4)O[C@@H]3C)O[C@@H]2C)C[C@H](O)[C@@H]1O` (stereo partly specified) it is -92.5% (active).

The subject of the next assay is IGROV1 ovarian. The assay is described as above. The conditions noted are these: 10 µM unless noted.
With `CCCCCCC(CC#N)(CCC)CCCC` (stereo unspecified), the growth was 101% (inactive).

As for `COc1ccc(NC(=O)c2ccccc2-c2ccccc2)c(C(N)=O)c1`, the growth was 52.1% (inactive). Same read-out and setting: with `NS(=O)(=O)c1ccc(N2CC(c3nc4ccccc4[nH]3)CC2=O)cc1` (stereo unspecified) the figure was 97.2% (inactive); with `CCCCNCCCN(CCCC)CCCNCCCC`, 99.5% (inactive). `C1CCC(C(CC2CCCCN2)C2CCCCC2)CC1` (stereo unspecified): the growth was 6.73% (active). Consider `Oc1c(Cl)cc(Cl)c(Cl)c1Cc1c(O)c(Cl)cc(Cl)c1Cl`, for which the growth is 25.1% (inactive). On to `CSc1nc(Nc2ccc(S(=O)(=O)Nc3ccon3)cc2)c(C#N)c(-c2ccc(Cl)cc2)n1`, for which the growth was 96.6% (inactive). Regarding `O=C(Nc1nc2ccc(OC(F)(F)F)cc2s1)c1ccc(F)cc1`, the growth is 31.1% (inactive). Consider `COc1cccc(C=Nc2cc(C(C)C)c(O)cc2C)c1O`, for which the growth is 111% (inactive). In the case of `Cn1c(N2N=C(c3ccc(Cl)cc3)CC2c2ccccc2)nc(-c2ccccc2)c(C#N)c1=O` (stereo unspecified), the growth is 79% (inactive). The same measure, in the same setting: with `NC(=NCCCCCCN=C(N)/N=C(\N)Nc1ccc(Cl)cc1)/N=C(\N)Nc1ccc(Cl)cc1` the figure was -24.1% (active); with `Oc1c(N=Nc2nn[nH]n2)ccc2ccccc12`, 78.5% (inactive); with `Cc1ccc(/C=C/C(=O)c2ccc(F)cc2)s1`, 83% (inactive). `Cc1ccc(-c2c3c(N)nc(-c4ccncc4)nc3nc3c2c(C)nn3-c2ccccc2)cc1`: the growth is 71.7% (inactive). On to `COc1cccc(CCN2C(=O)CCC3=C2CCC3=O)c1`, for which the growth was 103% (inactive).

With `CC(=O)c1nn(-c2ccccc2)c(=Nc2ccccc2)cc1C`, the growth was 106% (inactive). In the case of `COc1ccc(-c2nc3sc4c(c3c(=O)[nH]2)CCCCCC4)cc1`, the growth is 63.1% (inactive). For `CCOC(=O)/C(=C/CC/C(C)=C/CC/C(C)=C/CCc1ccoc1)CC(=O)N1CCCCC1`, the growth was 77.8% (inactive). For `CCCCCCCSc1ncnc2[nH]ncc12`, the growth was 81.7% (inactive). As to `CC1CC=CCC1C1OCC(C)(C)CO1` (stereo unspecified), the growth is 101% (inactive).

Turning to `Cc1[nH]c(=O)[nH]c(=O)c1CCSSCCc1c(C)[nH]c(=O)[nH]c1=O`, the growth was 99.8% (inactive). With `NS(=O)(=O)c1ccc(-n2nc(-c3ccc(Br)cc3)ccc2=O)cc1`, the growth is 50.2% [100 µM] (inactive). With `CCOc1cc(CCNS(=O)(=O)c2ccc(C)cc2)c(C(C)=O)cc1OCC`, the growth was 93.9% [100 µM] (inactive). For `CC(=O)N1N=C(c2ccc(Nc3ccnc4cc(Cl)ccc34)cc2)CC1c1ccc(Cl)cc1` (stereo unspecified), the growth was 51.1% (inactive).

As for `COC(=O)[C@H](Cc1cnc[nH]1)NC(=O)[C@@H](NC(=O)Nc1cc(C(F)(F)F)cc(C(F)(F)F)c1)C(C)C`, the growth was -80.5% [100 µM] (active). As for `CCCCCCCCCCCCC1CCCC(C)C1` (stereo unspecified), the growth is 91.6% (inactive). Regarding `FC(F)(F)c1ccc(-c2cnc(-c3nn[nH]n3)nc2NC2CCCCCC2)cc1`, the growth was 52.7% [50 µM] (inactive).

On to `CCCCCc1c(C)[nH]c(/C=C2\N=C(c3ccc[nH]3)C=C2OCc2ccccc2)c1C`, for which the growth is -66% [100 µM] (active). Regarding `COc1c(Br)cc(C(c2cc(Br)c(OC)c(Br)c2)c2ccccc2C(=O)O)cc1Br`, the growth is 95.7% (inactive). Turning to `CCOC(=O)C(C(=O)OCC)C1CCCCC1`, the growth is 93.2% (inactive).

For `N#Cc1ncc(-c2ccc(C(F)(F)F)cc2)c(NC2CCCCCC2)n1`, the growth is 32.5% (inactive). As for `CCCCCCCC[Si](OCC)(OCC)OCC`, the growth is 94.6% (inactive).

Regarding `C[C@H]1O[C@@H](O[C@H]2[C@@H](O)C[C@H](O[C@H]3[C@@H](O)C[C@H](O[C@H]4CC[C@]5(C)C6CC[C@]7(C)[C@@H](C8=CC(=O)OC8)CC[C@]7(O)C6CC[C@@H]5C4)O[C@@H]3C)O[C@@H]2C)C[C@H](O)[C@@H]1O` (stereo partly specified), the growth is -38.8% (active).
